Assay results as given in PubChem BioAssay (EPA / NIEHS).
Active and inactive are the calls of the source. Rule for the calls: active = hit-call score of the fitted dose curve at least 0.9, where 1 is the maximum; inactive = score below 0.9.

How the values were obtained:
[1] = APR_HepG2_NuclearSize_72hr: Apredica 72-hour HepG2 Assay for Nuclear Size (AID 2282925); settings: high-content imaging, actives raise or lower the signal
How it was run: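 HepG2 cells were exposed to compounds at ten concentrations from 0.39 to 200 uM (duplicate, 0.5% DMSO final) for 72 hr. After fixation in 3.7% formaldehyde, nuclei were stained with Hoechst 33342 (2 ug/mL) and imaged at 20x.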

[2] = ATG_CRE_CIS: Attagene CIS-FACTORIAL HepG2 Assay for human cAMP Responsive Element (CRE) binding protein 3 (AID 2282926); settings: HepG2 CRE cis-reporter, Attagene multiplexed mRNA; actives raise or lower the signal
How it was run: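 HepG2 cells transiently transfected with cis-element-driven multiple reporter transcription units; CRE reporter mRNA measured 24 h after dosing by RT-PCR, 6-FAM labelling, HpaI digestion and capillary electrophoresis. Bidirectional fit versus DMSO baseline.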

[3] = target: CCAAT/enhancer-binding protein beta (Homo sapiens) (UniProt P17676); test: ATG_C_EBP_CIS: Attagene CIS-FACTORIAL HepG2 Assay for human CCAAT/Enhancer Binding Protein (C/EBP) beta (AID 2282927); settings: HepG2 Attagene cis-factorial transcription factor reporter; actives raise or lower the signal
How it was run: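 RT-PCR/capillary electrophoresis fluorescence of reporter mRNA, 24 h post-dose, in HepG2 cells carrying transfected cis-promoter reporter units. Bidirectional curve fitting against DMSO baseline captures gain or loss of signal.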

[4] = ATG_CMV_CIS: Attagene CIS-FACTORIAL HepG2 Assay for human CMV (Internal Marker) (AID 2282928); settings: HepG2 CMV promoter reporter, transcription factor profiling; actives raise or lower the signal;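 note: endpoint acts as a background internal control marker rather than a target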
How it was run: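 Endogenous transcription factor activity read in HepG2 via transfected cis-promoter reporter units. After 24 h dosing, reporter mRNA measured by RT-PCR/capillary electrophoresis; gain or loss of signal fit relative to DMSO.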

[5] = ATG_DR4_LXR_CIS: Attagene CIS-FACTORIAL HepG2 Assay for human Liver X Receptor (LXR), DR4 submotif (AID 2282929); settings: HepG2 Attagene DR4 cis-reporter, mRNA transcription; actives raise or lower the signal
How it was run: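 DR4 cis-reporter in HepG2, 24 h exposure. Detection: RT-PCR, 6-FAM labelling, CE fragment analysis. Endpoint fitted bidirectionally, DMSO = baseline.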

[6] = target: Aryl hydrocarbon receptor (Homo sapiens) (UniProt P35869); test: ATG_Ahr_CIS: Attagene CIS-FACTORIAL HepG2 Assay for human Aryl Hydrocarbon Receptor (Ahr) (AID 2282930); settings: HepG2 AhR cis-factorial reporter transcription; actives raise or lower the signal
How it was run: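 HepG2 cells transiently transfected with cis-element-driven multiplexed reporter transcription units; endogenous transcription factor activity measured as reporter mRNA 24 h after dosing. RT-PCR, 6-FAM labelling, HpaI digestion, capillary electrophoresis; bidirectional fitting versus DMSO baseline.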

[7] = ATG_AP_1_CIS: Attagene CIS-FACTORIAL HepG2 Assay for human Activator Protein 1 (AP-1) (AID 2282931); settings: HepG2 Attagene cis-factorial AP-1 reporter mRNA; actives raise or lower the signal
How it was run: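 Cis-regulated reporter units transiently expressed in HepG2 report endogenous transcription-factor activity. Signal: reporter mRNA at 24 h, via RT-PCR and fluorescent capillary electrophoresis. Endpoint derived by bidirectional fitting, DMSO as negative control.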

[8] = ATG_AP_2_CIS: Attagene CIS-FACTORIAL HepG2 Assay for human Activator Protein 2 (AP-2) (AID 2282932); settings: HepG2 AP-2 cis-reporter, Attagene transcription factor profiling; actives raise or lower the signal
How it was run: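 Bidirectional curve fitting against DMSO was applied to reporter mRNA signals from HepG2 cells 24 h after dosing. Cis-promoter reporter units, transiently transfected, were read by RT-PCR plus capillary electrophoresis.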

[9] = ATG_BRE_CIS: Attagene CIS-FACTORIAL HepG2 Assay for human Bone Morphogenetic Protein (BMP) Response Element (BRE) (AID 2282933); settings: HepG2 BMP response element reporter, Attagene transcription factor profiling; actives raise or lower the signal
How it was run: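 Endogenous transcription factor activity read in transiently transfected HepG2 cells after 24 h chemical exposure. Bidirectional curve fitting against DMSO; readout is reporter transcript level by RT-PCR with capillary electrophoresis of labelled products.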

[10] = target: Retinoic acid receptor alpha (Homo sapiens) (UniProt P10276); test: ATG_DR5_RAR_CIS: Attagene CIS-FACTORIAL HepG2 Assay for human Retinoic Acid Receptor Alpha (RARE), DR5 submotif (AID 2282934); settings: HepG2 Attagene cis-factorial RARE DR5 reporter, mRNA; actives raise or lower the signal;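 for AC50: reporter responds to endogenous RAR alpha beta and gamma in HepG2 not RARA alone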
How it was run: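 HepG2 cells transiently transfected with multiplexed reporter units under cis (DR5 RARE) promoters, so endogenous transcription factor activity is measured. After 24 h compound exposure, reporter mRNA is quantified by RT-PCR with fluorescent labelling and capillary electrophoresis; bidirectional fitting versus DMSO.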

[11] = target: Transcription factor E2F1 (Homo sapiens) (UniProt Q01094); test: ATG_E2F_CIS: Attagene CIS-FACTORIAL HepG2 Assay for human E2F Transcription Factor 1 (AID 2282935); settings: HepG2 Attagene cis-reporter, E2F reporter RNA transcripts; actives raise or lower the signal
How it was run: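 Multiplexed cis-reporter assay: HepG2, transient transfection, 24 h dosing, mRNA quantitation by labeled RT-PCR and CE.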

[12] = ATG_E_Box_CIS: Attagene CIS-FACTORIAL HepG2 Assay for human Enhancer Box (E-box) (AID 2282936); settings: HepG2 E-box cis-reporter transcription, actives raise or lower the signal
How it was run: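 Multiplexed CIS reporter system in transiently transfected HepG2 cells measures native transcription factor activity. Reporter RNA after 24 h exposure is profiled by RT-PCR-capillary electrophoresis.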

[13] = ATG_M_61_CIS: Attagene CIS-FACTORIAL HepG2 Assay for M61 Transcription Factor (Internal Marker) (AID 2282937); settings: HepG2 Attagene CIS-FACTORIAL M61 internal marker reporter; actives raise or lower the signal
How it was run: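 Background-control endpoint: HepG2 cells with cis-regulated reporter constructs, 24 h exposure, reporter mRNA detected via fluorescent primer extension and capillary electrophoresis; values from bidirectional fitting with DMSO baseline.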

[14] = ATG_EGR_CIS: Attagene CIS-FACTORIAL HepG2 Assay for human Early Growth Response 1 (EGR1) (AID 2282938); settings: HepG2 Attagene CIS-FACTORIAL EGR reporter mRNA; actives raise or lower the signal
How it was run: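 Endpoint derived by bidirectional fitting versus DMSO vehicle. Method: cis-promoter reporter units transfected into HepG2, 24 h dosing, RNA isolation, RT-PCR with 6-FAM primer extension and HpaI digestion, then capillary electrophoresis fluorescence detection.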

[15] = ATG_M_19_CIS: Attagene CIS-FACTORIAL HepG2 Assay for M19 Transcription Factor (Internal Marker) (AID 2282939); settings: HepG2 Attagene CIS-FACTORIAL M19 internal marker reporter; actives raise or lower the signal
How it was run: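 Internal marker readout, fitted in both directions against DMSO, from HepG2 cells carrying transfected cis-element reporter constructs; RT-PCR and capillary electrophoresis of reporter mRNA after 24 h exposure.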

[16] = ATG_ERE_CIS: Attagene CIS-FACTORIAL HepG2 Assay for Estrogen Response Element (ERE) (AID 2282940); settings: HepG2 ERE cis-reporter, Attagene RNA transcript; actives raise or lower the signal
How it was run: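 After 24 h compound treatment, RNA from transfected HepG2 cells was reverse-transcribed, reporter cDNA PCR-amplified, FAM-labelled, HpaI-cut and resolved by capillary electrophoresis. ERE-driven cis reporter transcripts reflect endogenous factors; gain or loss scored against DMSO.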

[17] = ATG_Ets_CIS: Attagene CIS-FACTORIAL HepG2 Assay for human Erythroblast Transformation Specific (ETS) (AID 2282941); settings: HepG2 ETS cis-reporter transcription, actives raise or lower the signal
How it was run: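 Steps: transfect HepG2 with multiple reporter units; treat compound 24 h; isolate RNA, DNase-treat, reverse-transcribe; PCR-amplify, label with 6-FAM, digest with HpaI; separate by capillary electrophoresis. Activity fitted both directions versus DMSO.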

[18] = target: Hepatocyte nuclear factor 3-beta (Homo sapiens) (UniProt Q9Y261); test: ATG_FoxA2_CIS: Attagene CIS-FACTORIAL HepG2 Assay for human Forkhead box A2 (FOXA2) (AID 2282942); settings: HepG2 cis-reporter transcription factor activity, 24 h; actives raise or lower the signal
How it was run: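 Measured: reporter mRNA induction or loss in HepG2 transiently carrying multiple cis-regulated reporter units, 24 h after dosing. Quantified by RT-PCR plus capillary electrophoresis, normalised to DMSO.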

[19] = ATG_FoxO_CIS: Attagene CIS-FACTORIAL HepG2 Assay for human Forkhead box O (FoxO) (AID 2282943); settings: HepG2 Attagene cis-reporter, FoxO element, mRNA; actives raise or lower the signal
How it was run: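 HepG2 cells transiently transfected with cis-promoter-driven multiple reporter transcription units; 24 h after chemical dosing, reporter mRNA quantified by RT-PCR, fluorescent primer extension, HpaI digestion and capillary electrophoresis. Bidirectional fitting versus DMSO baseline.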

[20] = ATG_GATA_CIS: Attagene CIS-FACTORIAL HepG2 Assay for human GATA Binding Protein (AID 2282944); settings: HepG2 GATA cis-element reporter, Attagene multiplex mRNA; actives raise or lower the signal
How it was run: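 Reporter transcripts from a GATA cis-regulated unit, among multiplexed reporters in transfected HepG2 cells, were measured by RT-PCR with capillary electrophoresis after 24 h dosing. Induction or loss scored relative to DMSO.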

Measured: AC50

Chain of CCAAT/enhancer-binding protein beta (Homo sapiens) (P17676 whole entry, looked up): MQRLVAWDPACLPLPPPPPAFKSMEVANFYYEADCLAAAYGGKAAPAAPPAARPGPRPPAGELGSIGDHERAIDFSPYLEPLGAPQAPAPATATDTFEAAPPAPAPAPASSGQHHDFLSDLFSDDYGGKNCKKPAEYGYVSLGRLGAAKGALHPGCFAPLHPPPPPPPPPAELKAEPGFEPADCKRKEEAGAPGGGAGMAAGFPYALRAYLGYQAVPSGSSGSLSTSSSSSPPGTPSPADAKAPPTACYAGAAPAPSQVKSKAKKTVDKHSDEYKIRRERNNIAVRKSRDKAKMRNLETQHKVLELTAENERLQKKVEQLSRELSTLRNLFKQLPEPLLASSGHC
Chain of Aryl hydrocarbon receptor (Homo sapiens) (P35869 whole entry, looked up): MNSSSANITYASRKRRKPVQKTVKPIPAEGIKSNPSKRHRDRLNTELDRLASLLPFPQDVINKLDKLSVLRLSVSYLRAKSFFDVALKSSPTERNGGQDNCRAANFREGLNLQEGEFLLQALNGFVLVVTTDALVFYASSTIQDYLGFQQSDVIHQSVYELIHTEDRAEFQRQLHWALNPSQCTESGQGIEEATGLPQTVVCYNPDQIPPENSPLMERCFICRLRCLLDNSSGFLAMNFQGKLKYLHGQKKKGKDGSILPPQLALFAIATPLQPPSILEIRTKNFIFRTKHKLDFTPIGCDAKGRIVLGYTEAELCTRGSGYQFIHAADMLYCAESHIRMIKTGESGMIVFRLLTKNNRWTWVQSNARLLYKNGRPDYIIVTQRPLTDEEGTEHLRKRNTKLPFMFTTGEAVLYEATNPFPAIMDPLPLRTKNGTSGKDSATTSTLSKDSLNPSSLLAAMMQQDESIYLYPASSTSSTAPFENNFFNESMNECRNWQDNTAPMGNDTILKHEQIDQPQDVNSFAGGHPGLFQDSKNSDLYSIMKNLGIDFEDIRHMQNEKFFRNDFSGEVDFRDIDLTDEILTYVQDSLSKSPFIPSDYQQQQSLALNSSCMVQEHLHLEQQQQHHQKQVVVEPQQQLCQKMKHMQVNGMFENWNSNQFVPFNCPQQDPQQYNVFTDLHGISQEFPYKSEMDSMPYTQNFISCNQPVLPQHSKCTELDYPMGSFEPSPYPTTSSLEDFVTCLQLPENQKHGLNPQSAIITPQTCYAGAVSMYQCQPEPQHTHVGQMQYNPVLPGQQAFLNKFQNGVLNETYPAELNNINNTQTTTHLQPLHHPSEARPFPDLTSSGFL
Chain of Retinoic acid receptor alpha (Homo sapiens) (P10276 whole entry, looked up): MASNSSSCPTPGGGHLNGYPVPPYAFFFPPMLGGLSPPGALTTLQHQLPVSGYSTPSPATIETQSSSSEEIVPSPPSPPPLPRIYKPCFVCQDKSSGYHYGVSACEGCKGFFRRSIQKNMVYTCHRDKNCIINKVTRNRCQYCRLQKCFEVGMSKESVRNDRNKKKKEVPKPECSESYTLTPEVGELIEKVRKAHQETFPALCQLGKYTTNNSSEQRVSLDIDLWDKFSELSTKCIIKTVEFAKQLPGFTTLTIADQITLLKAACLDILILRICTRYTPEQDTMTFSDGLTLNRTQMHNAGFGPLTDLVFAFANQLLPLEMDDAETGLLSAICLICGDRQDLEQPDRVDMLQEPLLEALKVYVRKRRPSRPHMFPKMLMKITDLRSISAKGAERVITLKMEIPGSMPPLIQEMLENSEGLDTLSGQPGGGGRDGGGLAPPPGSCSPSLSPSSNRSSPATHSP
Chain of Transcription factor E2F1 (Homo sapiens) (Q01094 whole entry, looked up): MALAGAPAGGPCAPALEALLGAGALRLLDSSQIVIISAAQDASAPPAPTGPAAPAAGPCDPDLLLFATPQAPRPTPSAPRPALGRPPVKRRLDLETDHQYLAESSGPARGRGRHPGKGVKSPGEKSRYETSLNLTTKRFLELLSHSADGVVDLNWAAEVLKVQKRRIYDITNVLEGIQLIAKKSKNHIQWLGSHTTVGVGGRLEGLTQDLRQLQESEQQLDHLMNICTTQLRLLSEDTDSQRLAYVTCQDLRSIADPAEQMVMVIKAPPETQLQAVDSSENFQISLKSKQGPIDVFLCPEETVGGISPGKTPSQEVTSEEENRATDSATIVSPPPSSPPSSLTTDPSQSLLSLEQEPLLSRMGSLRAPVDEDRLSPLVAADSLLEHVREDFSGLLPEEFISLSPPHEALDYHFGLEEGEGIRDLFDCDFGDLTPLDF
Chain of Hepatocyte nuclear factor 3-beta (Homo sapiens) (Q9Y261 whole entry, looked up): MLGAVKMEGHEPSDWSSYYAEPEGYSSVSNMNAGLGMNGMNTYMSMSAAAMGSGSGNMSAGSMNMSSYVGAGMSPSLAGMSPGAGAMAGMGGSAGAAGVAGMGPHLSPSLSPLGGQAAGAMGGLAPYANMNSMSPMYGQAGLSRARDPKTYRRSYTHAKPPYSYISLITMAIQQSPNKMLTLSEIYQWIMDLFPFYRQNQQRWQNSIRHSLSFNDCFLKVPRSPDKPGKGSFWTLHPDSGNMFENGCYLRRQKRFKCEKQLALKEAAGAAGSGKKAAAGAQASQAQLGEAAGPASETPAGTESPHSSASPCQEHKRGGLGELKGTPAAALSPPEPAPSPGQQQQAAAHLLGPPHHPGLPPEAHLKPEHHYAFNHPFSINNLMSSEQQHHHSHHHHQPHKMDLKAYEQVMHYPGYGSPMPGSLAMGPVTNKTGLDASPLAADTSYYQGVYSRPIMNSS

O=c1[nH]cnc2c1ncn2[C@H]1CC[C@@H](CO)O1
inactive: all assays above

CNC(C)=O
not listed: [3]
inactive: all other assays above

CCCC(CCC)C(=O)O
not listed: [5] | [10] | [18]
inactive: all other assays above

O=C(NO)C1(NS(=O)(=O)c2ccc(Oc3ccc(F)cc3)cc2)CCOCC1
not listed: [3]
inactive: all other assays above

OC[C@H]1O[C@@](CO)(O[C@H]2O[C@H](CO)[C@@H](O)[C@H](O)[C@H]2O)[C@@H](O)[C@@H]1O
not listed: [3]
inactive: all other assays above

CCCCCOC(C)=O
not listed: [3]
inactive: all other assays above

OCCOCCOCCO
not listed: [6] | [10] | [14]
inactive: all other assays above

O=C(O)c1cccc(C(=O)O)c1
not listed: [3]
inactive: all other assays above

NC(=O)N(O)[C@@H]1COc2cc(OCc3ccccc3)ccc21
active: [10] 0.406 µM
not listed: [3]
inactive: all other assays above

CC(C)CCCCCCOC(=O)C1CCCCC1C(=O)OCCCCCCC(C)C (stereo unspecified)
active: [6] 84.8 µM
not listed: [3]
inactive: all other assays above

C=CCc1cc(S(=O)(=O)c2ccc(O)c(CC=C)c2)ccc1O
active: [1] 79.1 µM | [4] 27.9 µM | [5] 20.4 µM | [7] 23.2 µM | [9] 22.1 µM | [12] 55.6 µM | [14] 45.8 µM | [16] 1.12 µM
not listed: [3]
inactive: all other assays above

NC(=O)NN=Cc1ccc([N+](=O)[O-])o1
active: [4] 17.2 µM | [7] 64.4 µM | [12] 113 µM
not listed: [10] | [14]
inactive: all other assays above

Cn1cc[nH]c1=S
not listed: [5] | [18]
inactive: all other assays above

COCc1nnc(-c2ccc[n+]([O-])c2)n1-c1c(Cl)c(Cl)cc2[nH]c(=O)c(=O)[nH]c12
not listed: [3]
inactive: all other assays above
